Results: PubChem BioAssay AID2315 (National Center for Advancing Translational Sciences (NCATS), 2010)
Hit rate of the full screen: of about 290,000 compounds, about 27,000 (9.3%) were called active. Rule as the data show it: active = inhibition mostly above about 28% (no sharp cut-off); inactive = mostly below about 43%. What follows is part of a selection rich in actives, with near analogues and random picks from the rest.

Assay: A qHTS for Small Molecule Inhibitors of Shiga Toxin; also: 0% is about no effect
Conditions: Vero cells, Shiga toxin protein synthesis inhibition reporter; at 38.7 µM, stronger effect = higher value

SMILES | inhibition
COc1ccc(CN2CCCC(C(=O)c3ccc(Cl)cc3)C2)cc1Cn1cncn1 (stereo unspecified) | -2.03% (inactive)
Cc1ccc(C(CNC(=O)Nc2ccccc2)N2CCN(C)CC2)cc1 (stereo unspecified) | -3.91% (inactive)
Clc1cccc(Cl)c1OCCOCCNCc1ccccc1 | 1.14% (inactive)
O=C(Nc1ccnn1C1CCN(C/C=C/c2ccc(F)cc2)CC1)C1CCCC1 | 12% (inactive)
CCC(=O)NCCc1nc2ccccc2n1CC | -5.67% (inactive)
CC(C)(C)c1ccc(Cn2nnc3c(=O)[nH]c(C4CCCN(C(=O)c5ccco5)C4)nc32)cc1 (stereo unspecified) | 2.02% (inactive)
Cc1cc(OCC(=O)NCC(O)c2ccccc2)c2c(C)c(C)c(=O)oc2c1 (stereo unspecified) | 0.938% (inactive)
O=C(Nc1ccccc1C(F)(F)F)c1cc(-c2ccc(O)cc2)on1 | 54.9% (active)
CCOc1ccccc1NS(=O)(=O)c1c[nH]c(C(=O)OC)c1 | -3.38% (inactive)
O=C(Cc1nc2ccccc2[nH]c1=O)c1ccc(Cl)cc1 | 66.3% (active)
COc1cccc(NC(=O)CN(C)C(=O)Cc2ccc(Cl)cc2Cl)c1 | -4.77% (inactive)
COc1cccc(-c2nc3cc(C)ccc3o2)c1 | 65% (active)
O=C(CSC(=S)N1CCOCC1)c1cc(Br)cc(Br)c1O | -11.8% (inactive)
Cc1cc(C)n(-c2ccc(NC(=O)C3CCCCN3C(=O)c3cccs3)cc2)n1 (stereo unspecified) | 11% (inactive)
COC(=O)c1c(NC(C)=O)sc(C(=O)Nc2ccccc2OC)c1C | -23.1% (inactive)
Cc1cccc(N2CCN(c3ccc(C(N)=O)cc3[N+](=O)[O-])CC2)c1C | 5.45% (inactive)
COc1ccc(N2CC(C(=O)NCCS(=O)(=O)N3CCN(c4ccccc4)CC3)CC2=O)cc1 (stereo unspecified) | -3.67% (inactive)
N#C/C(=C/c1ccc(Cl)cc1)NC(=O)c1ccccc1 | 69.2% (active)
CC(C)N(C(=O)Cn1cc(S(=O)(=O)CC(=O)N2CCOCC2)c2ccccc21)C(C)C | -3.05% (inactive)
CCC(=O)Nc1ccc(Nc2nc(Cl)nc(Nc3ccc(NC(=O)CC)cc3)n2)cc1 | 4.44% (inactive)
O=C(NC1CCCC1)c1cc(-c2ccccc2)on1 | 157% (active)
COc1ccc(C2CC(c3cccs3)=NN2C(=O)CCC(=O)O)cc1OC (stereo unspecified) | -4.61% (inactive)
CCn1nnnc1SCC(=O)c1ccc(C)cc1C | 77.4% (active)
CC1C(=O)Nc2ccc(S(=O)(=O)N3CCN(c4ccccc4F)CC3)cc2NC1=O (stereo unspecified) | -0.75% (inactive)

SMILES | inhibition
Cc1cccc(C(=O)N2CCCN(C(=O)c3cccc(C)c3)CC2)c1 | 19.1% (inactive)
Fc1ccc(/C=N/n2c(COc3ccccc3)n[nH]c2=S)cc1 | -5.88% (inactive)
O=C(CN(CC1CCCO1)C(=O)CNS(=O)(=O)c1ccc(Cl)cc1)NCc1ccccc1 (stereo unspecified) | -14% (inactive)
O=c1oc2ccccc2cc1-c1csc(Nc2ccc(O)cc2)n1 | 111% (active)
Cn1nc(-c2ccccc2)c(-c2nc(-c3ccc(Cl)cc3)no2)c1Cl | -16% (inactive)
O=C1CSc2ccc(S(=O)(=O)NCc3ccccc3)cc2N1 | -7.81% (inactive)
Cc1ccccc1NC(=O)CN1C(=O)N/C(=C\c2cccn2-c2cccc(C(=O)O)c2)C1=O | -13.8% (inactive)
COc1ccc(C2=NS(=O)(=O)N(C)C(C(=O)N3CCCCC3)=C2)cc1 | -2.94% (inactive)
O=C(NCCCN1CCOCC1)c1ccc2c(c1)N(Cc1cccc(F)c1)C(=O)c1ccccc1S2 | -12.3% (inactive)
CCc1nnc(NC(=O)c2cccc(S(=O)(=O)N(C)c3ccc(OC)cc3)c2)s1 | -10.6% (inactive)
CCN(CC)S(=O)(=O)c1ccc(NC(=O)c2cccnc2Cl)c(NC(=O)c2cccnc2Cl)c1 | -4.86% (inactive)
Cc1cc(-c2csc(N)n2)c(C)n1Cc1ccccc1 | 28.2% (active)
NC(=O)c1ccccc1N=Cc1ccc2ccccc2c1 | 69.3% (inactive)
O=C(CSc1nc2ccccc2[nH]1)Nc1nc(-c2ccccc2)c(-c2ccccc2)o1 | -6.45% (inactive)
CN(C(=O)c1ccno1)c1nnc(-c2cccnc2)s1 | 5.36% (inactive)
CC(C)(C)NC(=O)NCc1ccco1 | 12.4% (inactive)
CN(c1ccccc1)S(=O)(=O)c1ccc(Cl)c(C(=O)NCCc2c[nH]c3ccccc23)c1 | 1.16% (inactive)
Cc1ccc(S(=O)(=O)N2CCN(C)CC2)cc1C(=O)NC1CCCCC1 | -5.78% (inactive)
COc1ccc(C2CC(c3ccc([N+](=O)[O-])cc3)=NN2C(C)=O)cc1 (stereo unspecified) | 37.4% (active)
CCOc1ccc2c(c1)C(c1ccc(C)cc1)=NNC(c1ccc(C)cc1)=N2 | 85.1% (active)
Cc1ccc(NC(=O)c2ccc(CSc3ncnc4nc[nH]c34)cc2)c(C)c1 | 39% (inactive)
O=C(/C=C/c1ccccc1)c1ccoc1 | 26% (inactive)
O=C(N/C(=C\c1ccc([N+](=O)[O-])cc1)C(=O)N1CCCCC1)c1ccco1 | -18.7% (inactive)
Cc1cc(Cl)c(S(=O)(=O)Nc2ccc3c(c2)OCCO3)cc1OCC(N)=O | 99.8% (active)

SMILES | inhibition
O=C(N/N=C/c1ccco1)c1ccc(NC(=O)C2CC2)cc1 | -2.21% (inactive)
CC(C)Cc1nnc(NC(=O)CN2C(=O)NC3(CCCCC3)C2=O)s1 | -8.2% (inactive)
O=C(NCCCn1ccnc1)/C(=C\c1ccccc1F)NC(=O)c1ccccc1 | -7.27% (inactive)
O=c1[nH]c2cccnc2n1-c1ccc([N+](=O)[O-])cc1 | 6.32% (inactive)
CCCc1cc(C(=O)N2CCCC(CO)(CCCc3ccccc3)C2)n(C)n1 (stereo unspecified) | -8.83% (inactive)
CCOC(=O)c1ccc(NC(=O)c2cccnc2)cc1 | 53.7% (active)
CCN(CC)S(=O)(=O)c1ccc2nc(COC(=O)c3n[nH]c4ccccc34)[nH]c2c1 | -12.2% (inactive)
Cn1c(=O)c2c(nc(NCCNC(=O)c3ccco3)n2Cc2ccccc2F)n(C)c1=O | -9.7% (inactive)
O=C(OCC(=O)c1c[nH]c2ccccc12)c1cccc(O)c1 | 69.8% (active)
O=C(Cc1ccc(Cl)cc1)NC1CCS(=O)(=O)C1 (stereo unspecified) | 1.56% (inactive)
COc1cccc(N(C(=O)c2snc(C(N)=O)c2N)C(C(=O)NCC2CCCO2)c2c[nH]c3ccccc23)c1 (stereo unspecified) | -11.7% (inactive)
O=C(CN1C(=O)c2ccccc2S1(=O)=O)NC1CCCCC1 | -0.163% (inactive)
O=C(Cn1c(=S)nc2ccccn21)N1CCc2ccccc2C1 | 38.4% (inactive)
CCn1c(SCC(=O)Nc2ccc3c(c2)OCCO3)nnc1C(C)C | 23.4% (inactive)
COc1ccc(NC(=O)c2sc3nc(C)nc(N4CCN(c5ccccn5)CC4)c3c2C)c(OC)c1 | -5.19% (inactive)
COc1ccccc1C1C(C(N)=O)=C(C)Nc2nc(CCCO)nn21 (stereo unspecified) | -12.2% (inactive)
CCc1nn(CCCC(=O)Nc2ccc(C)c(C)c2)c(=O)c2cc3occc3n12 | -3.08% (inactive)
COc1ccc(CCNC(=O)C2CCCN(S(=O)(=O)c3ccc(OC)cc3)C2)cc1 (stereo unspecified) | 2.44% (inactive)
CN(C)c1ccc(N/C=C/C(=O)C(F)(F)F)cc1 | 71.1% (inactive)
CC(C)CC(=O)N1CCN(Cc2ccccc2Br)CC1 | 15.6% (inactive)
N#CCc1ccc(NC(=O)c2ccccc2C(=O)Nc2ccc(CC#N)cc2)cc1 | 57.5% (active)
COc1ccccc1-c1nc(SC)n[nH]1 | 50.6% (inactive)
COc1cccc(/C=N/Nc2ccc(Cl)nn2)c1 | 25.9% (inactive)
O=C(CN1CCCCCC1)Nc1ccc(S(=O)(=O)N2CCCCC2)cc1 | -3.01% (inactive)

SMILES | inhibition
O=C(Cc1cc(=O)[nH][nH]1)N/N=C/c1ccccc1[N+](=O)[O-] | 13.6% (inactive)
O=C(Nc1cccc(Cl)c1Cl)c1ccccc1NC(=O)C1CC=CCC1C(=O)O (stereo unspecified) | 35.7% (active)
CCOC(=O)c1nn(-c2cccc(C)c2)cc1C(=O)c1ccccc1 | 152% (active)
COc1cc(OC)cc(C(=O)NCCSCc2ccc(Cl)cc2)c1 | -9.78% (inactive)
CCCSc1nsc(N)n1 | 11% (inactive)
CN(C(=O)CSc1nnnn1-c1ccccc1)C1CCCCC1 | 31.7% (inactive)
COc1ccc(/C=C(/NC(=O)c2ccc(C)cc2)c2nc3ccccc3[nH]2)cc1OC | -2.72% (inactive)
Fc1ccc(-c2csc(-c3ccc(C4SCCS4)cc3)n2)cc1F | -3.43% (inactive)
Cc1ccc2nc(N3C(=O)C(O)=C(C(=O)c4ccco4)C3c3cccc(O)c3)sc2c1 (stereo unspecified) | 71.4% (active)
C/C(=N\NC(=O)COc1c(C)cccc1C)c1cccs1 | 23.6% (inactive)
COc1ccccc1OCC(=O)OCn1c(SC)nnc(C)c1=O | 5.34% (inactive)
O=C(NC(=S)Nc1ncccn1)c1ccccc1Br | 9.32% (inactive)
CC(=O)c1ccc(NC(=O)CCNS(=O)(=O)c2cc(Br)cnc2N)cc1 | -8.28% (inactive)
O=C(CC1NCCNC1=O)Nc1ccc(Oc2ccccc2)cc1 (stereo unspecified) | 61.1% (active)
O=C(Nc1cccnc1)c1ccc(Cl)c([N+](=O)[O-])c1 | 52.4% (inactive)
O=Cc1ccc(OCc2cn3ccccc3n2)cc1 | 57.2% (active)
CSCCC(NS(=O)(=O)c1ccc(C)cc1)C(=O)N1CCCC1 (stereo unspecified) | -8.89% (inactive)
CC(=O)N(c1ccc2oc(=O)sc2c1)S(=O)(=O)c1ccc(C)cc1 | -13.9% (inactive)
O=C(Cc1ccc(F)cc1)NC1CCCC1 | -4.53% (inactive)
CCCCc1nc2ccccc2c(=O)n1NC(=O)c1c(O)c2cccc3c2n(c1=O)CC3 | 28.4% (inactive)
Nc1nonc1-n1nnc(C(=O)N/N=C/c2c[nH]c3ccccc23)c1-c1ccccc1 | -17% (inactive)
CC(C)c1ccc(NC(=S)NNc2ccc(Cl)c(C(=O)O)c2)cc1 | 52% (inactive)
O=C(O)CC(CC(=O)N1CCOCC1)c1ccccc1 (stereo unspecified) | -6.69% (inactive)
Cc1cc(C(=O)N/N=C/c2ccccn2)c2ccccc2n1 | -6.51% (inactive)
